The supplement of paper PMC8728848
The full list was thinned out, with the strongest signals kept by preference.

What was measured:
Test in all cases: glycan array binding signal (z-score within array); higher = stronger binding
Conditions in all cases: glycan notation: IUPAC condensed, linker removed; mutation: Y228W
[1] = target: Gal(b1-4)GlcNAc(b1-3)Gal(b1-4)GlcNAc(b1-2)[Gal(b1-4)GlcNAc(b1-3)Gal(b1-4)GlcNAc(b1-6)]Man(a1-6)[Gal(b1-4)GlcNAc(b1-3)Gal(b1-4)GlcNAc(b1-2)Man(a1-3)]Man(b1-4)GlcNAc(b1-4)[Fuc(a1-6)]GlcNAc
Outline: (§1)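 Glycan array data were curated from 3228 arrays in the Consortium for Functional Glycomics database and kept only where the protein sequence was available. Glycan names were converted to IUPAC-condensed notation, and columns mapping to the same glycan were averaged. The binding signal is a within-array Z-score, averaged across arrays of the same protein sequence at different concentrations or buffers and across linkers. Negative Z-scores can be read as non-binding.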

[2] = target: Gal(b1-4)GlcNAc(b1-3)Gal(b1-4)GlcNAc(b1-3)Gal(b1-4)GlcNAc(b1-2)[Gal(b1-4)GlcNAc(b1-3)Gal(b1-4)GlcNAc(b1-3)Gal(b1-4)GlcNAc(b1-6)]Man(a1-6)[Gal(b1-4)GlcNAc(b1-3)Gal(b1-4)GlcNAc(b1-3)Gal(b1-4)GlcNAc(b1-2)Man(a1-3)]Man(b1-4)GlcNAc(b1-4)[Fuc(a1-6)]GlcNAc
Outline: as §1

[3] = target: Gal(b1-4)GlcNAc(b1-3)Gal(b1-4)GlcNAc(b1-3)Gal(b1-4)GlcNAc(b1-3)Gal(b1-4)GlcNAc(b1-3)Gal(b1-4)GlcNAc(b1-2)Man(a1-3)[Gal(b1-4)GlcNAc(b1-3)Gal(b1-4)GlcNAc(b1-3)Gal(b1-4)GlcNAc(b1-3)Gal(b1-4)GlcNAc(b1-3)Gal(b1-4)GlcNAc(b1-2)Man(a1-6)]Man(b1-4)GlcNAc(b1-4)GlcNAc
Outline: as §1

[4] = target: Gal(b1-4)GlcNAc(b1-6)[Gal(b1-3)]GalNAc
Outline: as §1

[5] = target: Gal3S(b1-4)[Fuc(a1-3)]GlcNAc6S
Outline: as §1

Gal6S(b1-3)GlcNAc6S = target: Gal6S(b1-3)GlcNAc6S
Outline: as §1

Gal6S(b1-4)GlcNAc6S = target: Gal6S(b1-4)GlcNAc6S
Outline: as §1

[6] = target: GalNAc(b1-4)GlcNAc(b1-3)GalNAc(b1-4)GlcNAc
Outline: as §1

Glc(a1-4)Glc = target: Glc(a1-4)Glc
Outline: as §1

GlcA(b1-6)Gal = target: GlcA(b1-6)Gal
Outline: as §1

[7] = target: GlcNAc(a1-3)Gal(b1-4)GlcNAc
Outline: as §1

GlcNAc(b1-3)Gal = target: GlcNAc(b1-3)Gal
Outline: as §1

[8] = target: GlcNAc(b1-4)Gal(b1-4)GlcNAc
Outline: as §1

Man(a1-3)[Man(a1-6)]Man = target: Man(a1-3)[Man(a1-6)]Man
Outline: as §1

[9] = target: Man(a1-3)[Man(a1-6)]Man(a1-6)[Man(a1-3)]Man
Outline: as §1

[10] = target: Neu5Ac(a2-3)Gal(b1-3)GalNAc6S
Outline: as §1

[11] = target: Neu5Ac(a2-3)Gal(b1-3)GlcNAc(b1-2)Man(a1-3)[Neu5Ac(a2-3)Gal(b1-3)GlcNAc(b1-2)Man(a1-6)]Man(b1-4)GlcNAc(b1-4)GlcNAc
Outline: as §1

[12] = target: Neu5Ac(a2-3)Gal(b1-3)[Fuc(a1-4)]GlcNAc(b1-3)Gal(b1-4)[Fuc(a1-3)]GlcNAc
Outline: as §1

[13] = target: Neu5Ac(a2-3)Gal(b1-4)GlcNAc(b1-3)Gal(b1-4)[Fuc(a1-3)]GlcNAc
Outline: as §1

[14] = target: Neu5Ac(a2-3)Gal(b1-4)[Fuc(a1-3)]GlcNAc(b1-3)Gal
Outline: as §1

[15] = target: Neu5Ac(a2-3)[GalNAc(b1-4)]Gal(b1-4)GlcNAc
Outline: as §1

[16] = target: Neu5Ac(a2-6)Gal(b1-4)GlcNAc(b1-2)Man(a1-3)[Gal(b1-4)GlcNAc(b1-2)Man(a1-6)]Man(b1-4)GlcNAc(b1-4)GlcNAc
Outline: as §1

[17] = target: Neu5Ac(a2-6)Gal(b1-4)GlcNAc(b1-2)Man(a1-3)[Man(a1-6)]Man(b1-4)GlcNAc(b1-4)GlcNAc
Outline: as §1

[18] = target: Neu5Ac(a2-6)Gal(b1-4)GlcNAc(b1-2)Man(a1-3)[Neu5Ac(a2-6)Gal(b1-4)GlcNAc(b1-2)Man(a1-6)]Man(b1-4)GlcNAc(b1-4)[Fuc(a1-6)]GlcNAc
Outline: as §1

[19] = target: Neu5Ac(a2-6)Gal(b1-4)GlcNAc(b1-2)Man(a1-6)[Gal(b1-4)GlcNAc(b1-2)Man(a1-3)]Man(b1-4)GlcNAc(b1-4)GlcNAc
Outline: as §1

[20] = target: Neu5Ac(a2-6)GalNAc(b1-4)GlcNAc6S
Outline: as §1

Neu5Ac(a2-8)Neu5Ac = target: Neu5Ac(a2-8)Neu5Ac
Outline: as §1

[21] = target: Neu5Gc(a2-3)Gal(b1-4)GlcNAc
Outline: as §1

[22] = target: Neu5Gc(a2-8)Neu5Gc(a2-3)Gal(b1-4)GlcNAc(b1-3)Gal(b1-4)GlcNAc
Outline: as §1

B1: Epa1-NP-mutant-Y228W (Candida glabrata), Q6VBJ0 (protein)
chain: MILNPALFLNKCVCIYTTLILLLLTNGGYATSSNDISLASKDPTTFPLGCSPDITTPKKGLSMELYSYDFRKKGSYPCWDAAYLDPNYPRTGYKSHRLLAKVDGVTGNINFYYHATKGCTPQLGHLPASYNYPKPLTMTNFTMLLYGYFRPKVTGFHTFTISADDLLFVNFGAGNAFDCCRRDSSADHFGNYQAYAIWGSKTAKDELTVHLDAGVYYPIRLFYNNREWDGALSFTFKTESNENTVSDFSEYFFSLDDTEEGCPGLISYDSSCASVKTSKIIGIDYHTETPNENLVPITKTIYHLGIPCTGTTTTPLCGSGFYDPLANKCVTINTSSTSSVTKTTSHTTSKEVSFHSSISSQKTLIPKSIPSPYGPIKSQSIPTEMETSSEISSSEYAFSDVISTPSHSPYTKKHSSLNSSSYTSTVIHSLTSYSISQGIFSTSLSEQNITSKSSTDKFSTATSMSNNITQSSIIISQFSTNNENYTTTSMHTSSDKISTETLNNSISTTTSILFSNSSTILKNNTTIISSDKDTHYHPVNPTIVCSTNKTEIICASITQPSISNSNNHWSSSVLKFNSTTVRSTLPSSAGSNETSINVPFSSSTESNTSTSSTSTSNSKMVRSTLPSSAGSNETSISVPFSSSTESNTSTSSTSTSNSKMVRSTLPSSAGSNETSINVPFSSSTESNTSTSSTSTSNSKTVRSTPFSSAGIIMTSLSQRNNKSASSYASSNSKCYNTADSCRKVHSTPSYLLTSSYTSEGVDYDCSLVSTKLKINDTNCVNNKHTTKSCLKTSVTTTIPTLEIKTARKSSSNTIGLHSYPTSSPNKSISSAPIIGYISSFKTIKTASPSYQTSDLTTITTITSLNNPGSTAVENTHESNDKSRKTSSNDISSKHSVIKETKDAVESSNKSHQTNTLKCSSIIIASSSHNSYESLGGTTLTLTLSKVYSPQNNDTLPFLEISEVNPSRTVLPESSKMMQYLTSTEERNKTARNTIATNIVSISTFHFEGEGNAIRMGYTQLLLMLIGIIVMNIGT
- glycan array binding signal (z-score) [1]: 2.98
- glycan array binding signal (z-score) [2]: 3.05
- glycan array binding signal (z-score) [3]: 1.78
- glycan array binding signal (z-score) [4]: 2.77
- glycan array binding signal (z-score) [5]: -0.015
- glycan array binding signal (z-score) (Gal6S(b1-3)GlcNAc6S): 0.205
- glycan array binding signal (z-score) (Gal6S(b1-4)GlcNAc6S): 3.63
- glycan array binding signal (z-score) [6]: -0.329
- glycan array binding signal (z-score) (Glc(a1-4)Glc): -0.29
- glycan array binding signal (z-score) (GlcA(b1-6)Gal): 0.341
- glycan array binding signal (z-score) [7]: -0.131
- glycan array binding signal (z-score) (GlcNAc(b1-3)Gal): -0.421
- glycan array binding signal (z-score) [8]: -0.126
- glycan array binding signal (z-score) (Man(a1-3)[Man(a1-6)]Man): -0.183
- glycan array binding signal (z-score) [9]: -0.095
- glycan array binding signal (z-score) [10]: -0.312
- glycan array binding signal (z-score) [11]: -0.117
- glycan array binding signal (z-score) [12]: 0.021
- glycan array binding signal (z-score) [13]: -0.295
- glycan array binding signal (z-score) [14]: -0.343
- glycan array binding signal (z-score) [15]: -0.228
- glycan array binding signal (z-score) [16]: -0.285
- glycan array binding signal (z-score) [17]: 0.235
- glycan array binding signal (z-score) [18]: -0.238
- glycan array binding signal (z-score) [19]: -0.14
- glycan array binding signal (z-score) [20]: -0.172
- glycan array binding signal (z-score) (Neu5Ac(a2-8)Neu5Ac): -0.272
- glycan array binding signal (z-score) [21]: -0.19
- glycan array binding signal (z-score) [22]: -0.388
